From PubChem BioAssay AID1159580 (chemical genetic matrix, 2015)
About 2,000 (36%) of roughly 5,500 compounds were called active. Not shown: some 18% with an inconclusive outcome. Rule as the data show it: active = normalized growth mostly below about 0.91 (no sharp cut-off); inconclusive = no clear call, values can overlap the other calls; inactive = mostly above about 0.92. The list shows a part of the results.

Test: chemical genetic growth profiling, strain panel (AID 1159580);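 also: tested at 20 µM; growth read once vehicle control cultures reached saturation at 30 °C; 1 = growth at the plate median or of vehicle wells; lower values mean less growth of the strain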
Conditions: S. cerevisiae deletion strains, growth OD

Measured: normalized growth

COc1cc([C@@H]2c3cc4c(c(O)c3C[C@H]3COC(=O)[C@@H]32)OCO4)cc(OC)c1OC
inactive: locus YAL013W, strain DEP1, stronger effect = lower value 0.986 | locus YAL021C, strain ccr4, stronger effect = lower value 0.995 | locus YAL026C, strain drs2, stronger effect = lower value 0.992 | locus YAL030W, strain snc1, stronger effect = lower value 0.986 | locus YBL061C, strain skt5, stronger effect = lower value 0.994 | locus YBR009C, strain hhf1, stronger effect = lower value 0.993 | locus YBR021W, strain FUR4, stronger effect = lower value 1 | locus YBR023C, strain chs3, stronger effect = lower value 0.999 | locus YBR171W, strain sec66, stronger effect = lower value 0.971 | locus YBR229C, strain ROT2, stronger effect = lower value 0.985 | locus YBR231C, strain swc5, stronger effect = lower value 0.977 | locus YBR279W, strain paf1, stronger effect = lower value 0.994 | locus YCL011C, strain gbp2, stronger effect = lower value 0.996 | locus YCL016C, strain dcc1, stronger effect = lower value 1 | locus YCL029C, strain bik1, stronger effect = lower value 0.978 | locus YCL069W, strain vba3, stronger effect = lower value 1 | locus YCR088W, strain abp1, stronger effect = lower value 0.984 | locus YDL005C, strain med2, stronger effect = lower value 0.979 | locus YDL035C, strain GPR1, stronger effect = lower value 0.981 | locus YDL040C, strain nat1, stronger effect = lower value 0.994 | locus YDL074C, strain BRE1, stronger effect = lower value 1.05 | locus YDL101C, strain DUN1, stronger effect = lower value 0.985 | locus YDL134C, strain PPH21, stronger effect = lower value 0.997 | locus YDL185W, strain tfp1, stronger effect = lower value 0.959 | locus YDL192W, strain arf1, stronger effect = lower value 0.972 | locus YDR001C, strain nth1, stronger effect = lower value 0.988 | locus YDR069C, strain doa4, stronger effect = lower value 0.981 | locus YDR101C, strain arx1, stronger effect = lower value 0.995 | locus YDR137W, strain rgp1, stronger effect = lower value 0.993 | locus YDR150W, strain NUM1, stronger effect = lower value 0.973 | locus YDR159W, strain sac3, stronger effect = lower value 0.967 | locus YDR162C, strain NBP2, stronger effect = lower value 0.998 | locus YDR195W, strain ref2 0.93 | locus YDR297W, strain sur2, stronger effect = lower value 0.976 | locus YDR318W, strain mcm21, stronger effect = lower value 0.986 | locus YDR334W, strain swr1, stronger effect = lower value 0.987 | locus YDR335W, strain msn5, stronger effect = lower value 1 | locus YDR388W, stronger effect = lower value 0.991 | locus YDR392W, strain spt3, stronger effect = lower value 0.924 | locus YDR502C, strain sam2, stronger effect = lower value 0.983 | locus YEL003W, strain gim4, stronger effect = lower value 0.983 | locus YEL037C, strain rad23, stronger effect = lower value 0.993 | locus YEL061C, strain CIN8 (second series), stronger effect = lower value 1 | locus YEL061C, strain CIN8, stronger effect = lower value 0.99 | locus YER015W, strain faa2, stronger effect = lower value 1 | locus YER016W, strain bim1, stronger effect = lower value 0.979 | locus YER110C, stronger effect = lower value 0.971 | locus YER111C, strain swi4, stronger effect = lower value 0.989 | locus YER155C, strain BEM2 (second series), stronger effect = lower value 0.96 | locus YER155C, strain BEM2, stronger effect = lower value 0.994 | locus YER167W, strain BCK2, stronger effect = lower value 0.976 | locus YFR010W, strain ubp6, stronger effect = lower value 0.995 | locus YGL078C, strain dbp3, stronger effect = lower value 0.986 | locus YGL086W, strain mad1, stronger effect = lower value 0.982 | locus YGL167C, strain pmr1, stronger effect = lower value 0.991 | locus YGL173C, strain kem1, stronger effect = lower value 0.98 | locus YGL227W, strain vid30, stronger effect = lower value 0.983 | locus YGL240W, strain doc1, stronger effect = lower value 0.961 | locus YGL248W, strain PDE1, stronger effect = lower value 0.988 | locus YGL253W, strain hxk2, stronger effect = lower value 0.994 | locus YGR078C, strain PAC10, stronger effect = lower value 1.03 | locus YGR135W, strain pre9, stronger effect = lower value 1.02 | locus YGR229C, strain SMI1, stronger effect = lower value 1.05 | locus YGR252W, strain gcn5, stronger effect = lower value 1.04 | locus YHR013C, strain ard1, stronger effect = lower value 1 | locus YHR027C, strain rpn1, stronger effect = lower value 0.976 | locus YHR030C, strain SLT2, stronger effect = lower value 0.979 | locus YHR079C, strain IRE1 (second series), stronger effect = lower value 0.983 | locus YHR094C, strain hxt1, stronger effect = lower value 0.974 | locus YHR129C, strain ARP1, stronger effect = lower value 0.993 | locus YHR142W, strain chs7, stronger effect = lower value 1.02 | locus YHR200W, strain rpn10, stronger effect = lower value 0.975 | locus YIL066C, strain RNR3, stronger effect = lower value 0.983 | locus YIL073C, strain SPO22, stronger effect = lower value 0.923 | locus YIL125W, strain kgd1, stronger effect = lower value 0.986 | locus YIR030C, strain dcg1, stronger effect = lower value 0.982 | locus YJL092W, strain hpr5, stronger effect = lower value 0.999 | locus YJL095W, strain BCK1 (second series), stronger effect = lower value 0.987 | locus YJL095W, strain BCK1, stronger effect = lower value 1.05 | locus YJL115W, strain asf1, stronger effect = lower value 0.987 | locus YJL129C, strain trk1, stronger effect = lower value 0.962 | locus YJL134W, strain LCB3, stronger effect = lower value 0.982 | locus YJL154C, strain vps35, stronger effect = lower value 0.987 | locus YJL164C, strain tpk1, stronger effect = lower value 1 | locus YJL166W, strain qcr8, stronger effect = lower value 0.995 | locus YJL168C, strain set2, stronger effect = lower value 0.985 | locus YJL187C, strain SWE1 (second series), stronger effect = lower value 1.01 | locus YJL187C, strain SWE1, stronger effect = lower value 0.983
